This is one part of the list. The source made the active and inactive calls.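 Rule for the calls: active = average activation exceeds primary screen hit cutoff (cut at about 21% in these data); inactive = the rest.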

Chain of Vasopressin V1a receptor (Homo sapiens) (P37288 whole entry, looked up): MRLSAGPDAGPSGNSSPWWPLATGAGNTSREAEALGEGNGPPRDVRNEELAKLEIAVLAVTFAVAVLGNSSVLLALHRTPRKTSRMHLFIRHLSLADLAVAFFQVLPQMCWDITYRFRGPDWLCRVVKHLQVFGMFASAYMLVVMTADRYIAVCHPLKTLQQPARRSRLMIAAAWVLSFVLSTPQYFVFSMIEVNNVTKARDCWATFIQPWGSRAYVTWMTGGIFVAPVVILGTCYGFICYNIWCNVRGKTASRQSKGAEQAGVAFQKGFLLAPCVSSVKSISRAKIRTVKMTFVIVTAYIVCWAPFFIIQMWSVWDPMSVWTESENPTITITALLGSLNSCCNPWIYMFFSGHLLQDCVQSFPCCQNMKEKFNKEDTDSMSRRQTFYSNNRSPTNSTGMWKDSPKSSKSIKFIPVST

This experiment concerns the target Vasopressin V1a receptor (Homo sapiens) (UniProt P37288). In words: activators of vasopressin V1R in CHO cells – cell-based, Fluo-8 calcium fluorescence, confirmation (AID 434964).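 Note: peak over basal fluorescence ratio during a 100 s FLIPR read; 0% = DMSO only wells and 100% = 3 nM vasopressin wells.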 The note with it: agonist, at 3 µM, active compounds read high.
In the case of `O=C(c1ccccc1)c1ccc(OCC(O)CN2CCCC2)cc1` (stereo not drawn), the activation was -0.08% (inactive).

In the case of `Fc1cccc(Cl)c1COc1ccc(-c2nnco2)cc1`, the activation is 2.1% (inactive).

On to `CCN(CC)c1ccc2cc(C(N)=O)/c(=N\NC(=O)c3ccncc3)oc2c1`, for which the activation is 21.7% (active).

As to `Cc1cc(C)c(/C=C2\C(=O)Nc3ccccc32)[nH]1`, the activation is 40.5% (active).

For the molecule `O=C(CN1CCN(c2cccc(Cl)c2)CC1)Nc1ccc(S(=O)(=O)N2CCOCC2)cc1`, the activation was 3.06% (inactive).

Turning to `O=c1c2cc(Br)ccc2nc(-c2cccc(Cl)c2)n1O`, the activation is 31.8% (active).

For `CCN(CC)c1ccc(/C=N/NC(=O)c2cnccn2)c(O)c1`, the activation was 10.5% (inactive).

Consider `CC1(C)S[C@@H]2[C@H](N=CN3CCCCCC3)C(=O)N2[C@H]1C(=O)O`, for which the activation is 0.2% (inactive).

These data come from PubChem BioAssay AID434964 (The Scripps Research Institute Molecular Screening Center, 2010).
